Screening data as filed in PubChem.
HT1080 IDH1KD tx – HT-1080 IDH1 knockdown cell toxicity (counter line); HT-1080 IDH1 knockdown viability, ATP luminescence, 48 h; Potency, µM (doses to about 46.1 µM), without a hit: top-dose activity, negative = toxicity, most hits filed as cytotoxic; actives 2% (n = 360,000); AID 686971;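 further: 0% = DMSO wells and -100% = cell-free medium wells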
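Knockdown cells (IDH1KD HT-1080) received compounds 2 h after plating at 750 cells/well and were kept 48 h at 37 °C in 5% FBS RPMI. A CellTiter-Glo luminescence read gave % activity for curve fitting.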
KB-3-1 cytotox – kills parental KB-3-1 adenocarcinoma cells | KB-3-1 viability, CellTiter-Glo ATP luminescence, 72 h | Potency, µM (top dose mostly 46.1 µM), hits mostly cytotoxic | actives 1.4% (n = 400,000); further: on the % scale 0 is the no-effect control and ±100 the full control effect; nearly all actives have a fitted effect of over 60% in size
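Viability of parental KB-3-1 cells, measured by CellTiter-Glo luminescence, followed a 72 h incubation at 37 °C with pinned compounds in phenol-red-free DMEM containing 10% FBS.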
ATXN2 expr inh – ATXN2 expression inhibition | AID 1745845 | HEK-293 ATXN2-luciferase reporter, luminescence, 24 h | actives 0.72% (n = 360,000) | Potency, µM (highest dose often 57 µM), without a hit: at the top dose activity change, negative = inhibition, usual class: inhibitors; further: on the % scale 0 is the no-effect control and ±100 the full control effect; nearly all actives have a fitted effect of over 55% in size
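qHTS (up to 57 uM final) was run with 24 h compound exposure of reporter cells at 37 °C. Each well was multiplexed: SteadyGlo luminescence measured ATXN2-luciferase expression after a fluorogenic Gly-Phe-AFC viability readout (25 uM final).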
KB-V1 cytotox – KB-V1 MDR subline cytotoxicity; actives 3.4% (n = 400,000); KB-V1 MDR cells viability, CellTiter-Glo, 72 h; Potency, µM (doses to about 46.1 µM), hits mostly cytotoxic; further: on the % scale 0 is the no-effect control and ±100 the full control effect; nearly all actives have a fitted effect of over 60% in size
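Potencies derive from concentration-effect curves fitted to normalized luminescence (CellTiter-Glo) of KB-V1 cells treated for 72 h at 37 degrees C in phenol-red-free DMEM containing 10% FBS.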
HT1080NT lethal – kills 2HG-producing HT-1080-NT fibrosarcoma cells; Potency, µM (top dose mostly 46.1 µM), inactives show top-dose activity, negative = less viability, actives largely listed as cytotoxic; HT-1080-NT fibrosarcoma viability, CellTiter-Glo ATP luminescence, 48 h; actives 1.6% (n = 360,000);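 further: NT is the 2HG producing partner of a matched IDH1 knockdown line; 0% = DMSO-treated cells and -100% = media-only wells without cells; nearly all actives have a fitted effect of over 55% in size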
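A 48-hour cytotoxicity screen used HT-1080-NT cells plated 2 hours before compound delivery. ATP-based CellTiter-Glo luminescence measured viability, normalized to DMSO and no-cell controls.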
ATXN viability – cell viability loss in ATXN counter-screen | S2 cells (HEK-293 line with an ATXN2-luciferase reporter) viability, CellTiter-Fluor protease fluorescence, 24 h | Potency, µM (doses to about 56.7 µM), actives largely listed as cytotoxic | actives 0.49% (n = 400,000); further: nearly all actives have a fitted effect of over 40% in size
Starred values were filed as active, the others as inactive; i = inactive; ? = inconclusive; / = not tested or not shown; [ ] = dose if it differs, or a comment. An excerpt weighted towards active compounds, which were near 6.2% of everything screened. The call rests on the fitted dose curve; in most records, active means well fitted curve in the direction sought with a large enough effect; inconclusive means small, poorly fitted or top-dose-only effect, or another doubt; inactive means no such curve, though single readings can be large; an effect the other way counts as inactive or inconclusive. Potency means the concentration at half of the fitted maximal effect.

SMILES	HT1080 IDH1KD tx	KB-3-1 cytotox	ATXN2 expr inh	KB-V1 cytotox	HT1080NT lethal	ATXN viability
CCN(CC)CCN(C)C(c1cc2ccccc2o1)c1nnnn1C(C)(C)C (centres undefined)	-12%	i	-1%	?	0%	?
Oc1ccc2sc(-c3ccccc3O)c(-c3ccc(OCCN4CCCCC4)cc3)c2c1	16µM*	?	?	i	?	?
CCC/C=N/NC(=O)c1[nH]c2c([N+](=O)[O-])cccc2c1C	?	23µM*	?	i	?	?
COc1cc2c(cc1OC)C(COc1cc(C)cc(C)c1)N(C(=O)COc1ccccc1)CC2 (centres undefined)	/	?	?	i	/	i
CCOc1ccc(C(C(=O)NCC2CCCO2)N(CCc2cccc(C)c2)C(=O)c2snc(C(N)=O)c2N)cc1 (centres undefined)	?	?	-2%	21µM*	?	i
O=C(CSc1nc2ccc(Nc3nc(N4CCOCC4)nc(N4CCOCC4)n3)cc2s1)Nc1ccccc1F	4%	13µM*	?	2.6µM*	7%	?
O=C(NC(=S)Nc1ccccc1N1CCCC1)c1ccc(-c2cccc([N+](=O)[O-])c2)o1	?	?	-10%	16µM*	?	i
O=C(Cc1ccccc1)NCC1COc2ccccc2O1 (centres undefined)	-21%	i	10%	i	-1%	i
COc1ccc(-n2nc(C(=O)N3CCN(c4cccc(C)c4)C(C)C3)c3c4ccccc4n(C)c3c2=O)cc1Cl (centres undefined)	/	i	1%	i	/	i
CCc1ccc2c(c1)Sc1ccccc1CC2N1CCN(C)CC1 (centres undefined)	-27%	i	/	i	-19%	/
COc1ccc(-c2noc(-c3ccc(NCc4ccco4)c([N+](=O)[O-])c3)n2)cc1OC	/	i	5%	i	/	i
CCNC(=S)NNC(=O)c1csc(C(C)C)c1	3%	?	41%	21µM*	-1%	?
CN(C)c1ccc(C(=O)OCc2ccccc2)cc1	1%	i	51%	i	20%	i
CCNC(=O)c1ccccc1NC(=O)c1cccc(S(=O)(=O)N2CCC(C)CC2)c1	-17%	i	-19%	16µM*	-1%	i
CCCCOc1ccc(C(=O)Nc2ccc(N3CCN(C(=O)C(C)C)CC3)cc2)cc1	-17%	i	-24%	i	-5%	i
COCCN1Cc2cccc(C(=O)Nc3ccc(Cl)cc3Cl)c2C1=O	/	i	-14%	i	/	i
CN(CCNC(=O)c1c[nH]c2c1ccc1ccccc12)CCNC(=O)c1c[nH]c2c1ccc1ccccc12	?	?	?	?	?	35µM*
C/C=C(/C)C(=O)OC1CC(C)(C)C[C@H]2C3=CC[C@@H]4[C@@]5(C)CCC(O[C@@H]6O[C@@H](C(=O)O)[C@@H](O)C(O[C@@H]7OC[C@H](O)[C@@H](O)[C@@H]7O[C@@H]7OC(CO)C(O)[C@@H](O)[C@@H]7O)C6O[C@@H]6OC(CO)C(O)C(O)C6O)[C@@](C)(CO)[C@@H]5CC[C@]4(C)[C@]3(C)CC(O)[C@@]12CO (some centres undefined)	?	i	0%	i	?	32µM*
Cc1ccc(CNC(=O)C2CCN(S(=O)(=O)Cc3ccccc3)CC2)cc1	/	i	2%	i	/	i
CCc1nnc(N/N=C\c2ccc(OC(C)=O)c(OC)c2)n1N	18µM*	i	-15%	i	?	i
CCCN(CCC)CCCNc1ccc(C(=O)Nc2cccc(OC)c2)cc1[N+](=O)[O-]	21µM*	i	-23%	i	?	i
CCOc1cc(-c2nc(-c3ccccc3)c(-c3cc([N+](=O)[O-])ccc3C)[nH]2)ccc1O	-27%	i	-26%	18µM*	-24%	?
O=C(CSc1nnc(Cc2cccs2)n1C1CCCCC1)N1CCCc2ccccc21	?	?	8%	21µM*	-15%	i
Brc1cccc(-c2nnc3sc(CN4CCCCC4)cn23)c1	-17%	i	2%	?	-2%	i
COc1ccc(OC)c(Nc2cc3ccccc3c(=O)[nH]2)c1	18µM*	4.1µM*	-13%	23µM*	?	i
COc1cc(-c2cc(C)c3cccc(OC)c3n2)cc2c1OCCN(C(=O)CCn1nc(C)cc1C)C2	/	/	/	/	/	i
